Screens deposited in PubChem by National Center for Advancing Translational Sciences (NCATS).
TDP1 cell CPT: qHTS for Inhibitors of human tyrosyl-DNA phosphodiesterase 1 (TDP1): qHTS in cells in presence of CPT. chicken DT40 Tdp1-/-;hTDP1 cells + 20 nM CPT, ATP luminescence, 48 h. Potency, µM (doses to about 46.2 µM), for the others: at the top dose activity change, negative = growth inhibition, usual class: inhibitors. actives 12% (n = 420,000). AID 686979, 2013; further: potency means the concentration at half of the fitted maximal effect; nearly all actives have a fitted effect of over 55% in size
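Chicken DT40 Tdp1-/- cells complemented with human TDP1, 400 cells/well, exposed to compounds plus 20 nM camptothecin for at least 48 h at 37 C; viability read as ATP content by CellTiter-Glo luminescence.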
TDP1 cell noCPT: qHTS for Inhibitors of human tyrosyl-DNA phosphodiesterase 1 (TDP1): qHTS in cells in absence of CPT. DT40 Tdp1-/- hTDP1 cells, no CPT, ATP luminescence, 48 h. Potency, µM (top dose mostly 46.2 µM), without a hit: at the highest dose activity change, negative = growth inhibition, most hits filed as inhibitors. actives 15% (n = 420,000); further: potency means the concentration at half of the fitted maximal effect; nearly all actives have a fitted effect of over 55% in size
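Cells were dispensed at 400 per well, compounds added by pin tool, plates incubated ≥48 hr at 37 °C, then CellTiter-Glo added for 30 min at room temperature before luminescence reading. Line: DT40 Tdp1-/- complemented with hTDP1; camptothecin omitted.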
CtBP-E1A inh: qHTS Assay for Inhibitors of the CtBP/E1A Interaction; CtBP / adenovirus E1A interaction (AlphaScreen); activity change, % (no concentration beside the values); AlphaScreen GST-E1A/His-CtBP binding, 1536-well; hits give low values; actives 0.49% (n = 340,000); in the data active means activity change below about -65%; inconclusive means mostly about -30% to -63%
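In 5 uL wells, 23 nL compound meets equimolar GST-E1A and His-CtBP (5X stock 125 nM each) for 2 h, 37 °C. Beads (5X, 50 ug/mL) then 1 h, 37 °C, dark.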
IL-1B inflam inh: qHTS for Inhibitors of Inflammasome Signaling: IL-1-beta AlphaLISA Primary Screen; THP-1 LPS/ATP IL-1B secretion, AlphaLISA, 16 h; hits give low values; activity change, % at 57.5 µM; actives 4.7% (n = 360,000); AID 743279, 2014; in the data active means activity change below about -50%; inconclusive means mostly about -30% to -49%
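THP-1 cells pretreated 1 hr with compounds (up to 57.5 uM final), then stimulated with LPS (250 ng/mL final) plus ATP (1.25 mM final); secreted IL-1B measured by AlphaLISA after 16 hr, decreased signal indicating inhibition.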
Six1-Eya2 blk: qHTS Assay for Inhibitors of the Six1/Eya2 Interaction. Homeobox protein SIX1 (Homo sapiens) + Protein phosphatase EYA2 (Homo sapiens), …. AlphaScreen GST-Six1/His-Eya2 binding, biochemical; hits give low values. activity change, % (concentration not given with the values). actives 0.56% (n = 360,000). AID 651725, 2012; in the data active means activity change below about -65%; inconclusive means mostly about -30% to -63%
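AlphaScreen with GST-Six1 and His-Eya2 (5X mix: 250 nM and 500 nM), glutathione donor and nickel acceptor beads; buffer 50 mM Tris pH 8.0, 300 mM NaCl, 1 mM TCEP; 1 h at 37 C in the dark.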
TDP1 inh: qHTS Assay for Inhibitors of Tyrosyl-DNA Phosphodiesterase (TDP1) | Tyrosyl-DNA phosphodiesterase 1 (Homo sapiens), Q9NUW8 | recombinant TDP1, AlphaScreen DNA substrate cleavage | Potency, µM (top dose mostly 130 µM), without a hit: top-dose activity change, negative = inhibition, hits mostly inhibitors | actives 0.28% (n = 350,000) | AID 485290, 2010; further: potency means the concentration at half of the fitted maximal effect; nearly all actives have a fitted effect of over 40% in size
Target sequence (Q9NUW8 whole entry, looked up): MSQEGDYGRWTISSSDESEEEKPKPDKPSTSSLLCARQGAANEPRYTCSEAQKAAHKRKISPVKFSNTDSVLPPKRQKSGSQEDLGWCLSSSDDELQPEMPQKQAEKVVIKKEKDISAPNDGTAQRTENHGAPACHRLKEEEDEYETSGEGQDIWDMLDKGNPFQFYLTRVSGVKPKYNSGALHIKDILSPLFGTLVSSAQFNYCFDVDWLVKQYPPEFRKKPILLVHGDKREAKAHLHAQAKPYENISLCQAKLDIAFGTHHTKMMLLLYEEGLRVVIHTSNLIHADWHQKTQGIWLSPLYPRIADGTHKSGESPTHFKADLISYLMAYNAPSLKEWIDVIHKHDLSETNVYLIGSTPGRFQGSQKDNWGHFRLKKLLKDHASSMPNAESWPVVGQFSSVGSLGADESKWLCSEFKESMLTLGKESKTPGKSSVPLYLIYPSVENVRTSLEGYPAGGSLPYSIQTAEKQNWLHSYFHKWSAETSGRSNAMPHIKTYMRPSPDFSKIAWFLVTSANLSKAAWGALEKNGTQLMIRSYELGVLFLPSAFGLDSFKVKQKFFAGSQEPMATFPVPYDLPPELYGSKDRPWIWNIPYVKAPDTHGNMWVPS
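Steps: enzyme plus compound, 15 min RT; add biotin/phosphotyrosine-FITC oligonucleotide (15 nM final), react 5 min; add donor/acceptor beads (10 ug/ml final), 10 min; read AlphaScreen. Tdp1 at 1 nM final.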
The depositor's hits bear a star; u = inconclusive; x = no result shown; [ ] = another dose, or the depositor's remark. Most compounds without a hit are left out; they make up all but 18% or so of the library. Unless noted, the call rests on the fitted dose curve; in most records, active means well fitted curve in the direction sought with a large enough effect; inconclusive means small, poorly fitted or top-dose-only effect, or another doubt; inactive means no such curve, though single readings can be large; an effect the other way counts as inactive or inconclusive. On the % scale 0 is the no-effect control and ±100 the full control effect.

SMILES | TDP1 cell CPT | TDP1 cell noCPT | CtBP-E1A inh | IL-1B inflam inh | Six1-Eya2 blk | TDP1 inh
CC1CN(C(=O)CSc2nc(N)cc(N)n2)CC(C)O1 (stereo not drawn) | 4.1% | 1.1% | x | 13.7 | -3.3 | 2.7%
CN1CCN2c3ccccc3CC(C#N)(C#N)C2C1 (stereo not drawn) | -5.7% | 4.7% | 11.8 | 8.3 | 7.5 | x
Cc1ccc(O)c(NC(=O)c2cc3nc4c(c(C(F)(F)F)n3n2)CCc2ccccc2-4)c1 | u | 23.1µM* | u | -50.7* | -24.8 | 2.0%
CC(=O)c1ccc(NC(=O)c2ccc(S(=O)(=O)c3ccccc3)cc2)cc1 | 4.2% | -28.0% | 0.0 | -4.8 | -15.2 | 7.0%
Cc1cc2c(n1-c1ccc(C(=O)NCC(C)c3ccccc3)cc1)CCCC2 (stereo not drawn) | 23.1µM* | 14.6µM* | x | x | x | 3.7%
Cc1cc(C(=O)N/N=C/c2c(C)nn(-c3ccccc3)c2C)n[nH]1 | -0.4% | -19.2% | -6.3 | -13.1 | -5.8 | 1.4%
CCc1nc(N)c(C#N)c(-c2ccccc2OC)c1C | 13µM* | 0.6% | -6.2 | 12.9 | 9.4 | 7.1%
COC[C@H]1CCCN1c1ccc2c(c1)O[C@H](COCc1ccccc1)CN([C@H](C)c1ccccc1)S2(=O)=O | u | 18.4µM* | -4.8 | 48.9 | -10.2 | x
O=C(Nc1ccccc1C(=O)NCCN1CCOCC1)c1cccc([N+](=O)[O-])c1 | u | u | 0.0 | -13.7 | 6.6 | 6.4%
Cc1ccc(S(=O)(=O)Nc2ccc3c(c2)C(=O)N([C@H](C)CO)C[C@H](C)[C@@H](CN(C)C(=O)NC2CCCCC2)OCCCC[C@@H](C)O3)cc1 | 20.6µM* | 13µM* | 5.0 | -8.7 | 5.3 | x
Cc1ccccc1OCC(=O)N/N=C/c1ccc(Sc2nc3ccccc3s2)o1 | u | 16.4µM* | -4.5 | -23.6 | -3.5 | 1.3%
CCOC(=O)N1CCC(NS(=O)(=O)c2cc3c(cc2Cl)NC(=O)CO3)CC1 | 18.4µM* | 23.1µM* | 8.1 | 27.4 | -0.4 | 0.0%
CC(C)c1ccc(NC(=O)c2ccc(CN3CC(=O)N4CCCCC4C3=O)cc2)cc1 (stereo not drawn) | u | 16.4µM* | x | x | x | 3.7%
Cc1nn(CCCC(=O)NCc2cccc(F)c2)c(=O)c2nn(-c3ccccc3)c(C)c12 | u | u | x | x | x | 0.0%
Cc1ccc(-c2nc3ccccc3[nH]2)cc1NC(=O)c1ccco1 | -25.3% | u | -1.0 | -8.6 | -1.9 | 2.1%
C[C@@]12C(=O)N(Cc3ccc(F)cc3)CC(=O)N1[C@H]1c3cc(Cl)ccc3OC[C@@H]1[C@@H]2c1ccccc1 | 23.1µM* | 18.4µM* | -6.8 | u | -13.9 | 1.4%
COc1ccc(Cl)cc1C(=O)CSc1nnnn1C1CCCC1 | 16.4µM* | 18.4µM* | 27.1 | u | 8.0 | -8.8%
N#CCCn1c(-c2nonc2NC(=O)c2ccccc2Cl)nc2ccccc21 | -15.4% | -23.4% | -3.3 | 2.9 | 2.2 | 1.0%
CS(=O)(=O)c1ccc(Nc2nc(C(N)Cc3ccc(F)cc3)cs2)cc1 (stereo not drawn) | 16.4µM* | 20.6µM* | -1.4 | -27.7 | -14.0 | x
O=C(Cc1ccc(Br)cc1)NCCc1ccc(Cl)cc1Cl | -24.7% | u | -1.1 | -59.8* | -4.7 | -3.2%
CCOc1ccc(NC(=O)CC2C(=O)N(c3ccc(F)cc3)C(=O)N2CCc2sccc2C)cc1 (stereo not drawn) | -111.3% | 23.1µM* | x | x | x | 1.3%
CC1=CC2=NC(=O)CC(C)(C(=O)N(CC(=O)NC3CCCC3)Cc3ccc(Cl)cc3)N2C=C1 (stereo not drawn) | 7.5% | -0.3% | -14.3 | 0.0 | 1.2 | -2.6%[0.0935 µM]
COC(=O)CCSCC(=O)Nc1ccc(S(=O)(=O)N2CCOCC2)cc1OC | -5.2% | 28.4% | 5.9 | 36.4 | -0.2 | x
O=C(Nc1ccc2cccnc2c1)c1ccc(Br)cc1 | -12.6% | u | x | -1.0 | 4.6 | x
CC(=O)Nc1ccc(S(=O)(=O)NNC(=O)c2cc3c4ccccc4n(C)c3s2)cc1 | 5.17µM* | 5.17µM* | -0.3 | -5.1 | -6.2 | -2.0%
SMILES | TDP1 cell CPT | TDP1 cell noCPT | CtBP-E1A inh | IL-1B inflam inh | Six1-Eya2 blk | TDP1 inh
CCOC(=O)c1ccccc1NS(=O)(=O)c1c(-c2ccc(C)cc2)csc1C(=O)OC | 6.51µM* | 5.8µM* | x | x | x | 1.9%
O=S(=O)(c1ccccc1Cl)N1CCC(Cc2ccccc2)CC1 | -15.9% | -9.9% | 3.6 | 15.5 | 7.8 | x
Nc1c(C(=O)Nc2ccccc2)sc2nc(N3CCOCC3)c3c(c12)CCCC3 | u | 9.2µM* | 1.0 | -18.1 | -8.3 | x
COC(=O)c1ccc2nc(-c3ccc(Cl)cc3)c(Cc3ccccc3OC)n2c1 | -13.3% | -22.1% | 3.2 | 0.0 | 5.3 | x
COc1cc2c(c(OC)c1OC)C(=O)C(=Cc1ccccc1)O2 | u | u | 9.1 | -20.6 | 1.4 | x
COc1ccccc1N(C)S(=O)(=O)c1ccc(C(=O)OCC(=O)Nc2ccc(C(N)=O)cc2)cc1 | u | u | x | 27.7 | 2.8 | 0.3%
COC(=O)C1=C(C)N(CC2CC2)C(=NCc2cccc(Cl)c2)N[C@H]1c1ccccc1 | 16.4µM* | u | -1.3 | -61.7* | -4.5 | x
Nc1c(C(=O)Nc2ccc(Br)cc2)sc2nc(-c3ccncc3)ccc12 | -19.6% | u | x | x | x | 22.4µM*
CC(C)(C)Cc1c(-c2ccc(F)cc2)nc2ccc(Cl)cn12 | u | 20.6µM* | 2.5 | 43.5 | 21.5 | x
COc1ccc(NS(=O)(=O)c2ccc(S(=O)(=O)N3CCOCC3)cc2)cc1 | u | 16.4µM* | 8.0 | 2.8 | 13.2 | 1.2%
COc1ccc(CCNc2nc(C)cc(C)c2C#N)cc1OC | u | -25.3% | 0.6 | -16.3 | 2.6 | x
CN(C)C(=N)c1n[nH]nc1SCc1ccc(Cl)c(Cl)c1 | 3.1% | -0.4% | 10.4 | 11.0 | 19.0 | -4.9%
Cc1c(C(=O)Nc2cccc(C#N)c2)sc2nc3n(c(=O)c12)CCCCC3 | 16.4µM* | 13µM* | x | x | x | 11.7%
CN(C)c1ccc(CN(C(=O)COc2ccc(Br)cc2)C2CCS(=O)(=O)C2)cc1 (stereo not drawn) | -27.9% | -0.9% | -19.5 | -19.7 | -29.8 | 7.4%
